Structures are written as SMILES. Out of some 330,000 compounds screened, about 1,900 (0.58%) were called active. Another 4% or so got no clear call; they are omitted. These entries were drawn from the full list. Potency and affinity values are given separately. Unmarked numbers belong to inactive results. Cut-off read from the data, not from the text of the source: inconclusive = inhibition above about 70% without an active follow-up result; inactive = below that.

Broadly, the inhibition is the relative decrease from the control value, in per cent.

The test can be described thus: M. tuberculosis growth inhibition, HTS (AID 449762).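 Note: bacterial growth assessed after seven days of incubation.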 Particulars: M. tuberculosis H37Rv growth inhibition, 7H9 media; at 25 µM; active compounds read high.
On to `CC(=O)N1CCOc2ccc(S(=O)(=O)N3CCC(C(=O)Nc4ccc(C)c(C)c4)CC3)cc21`, for which the inhibition was 5.83%.
As for `CC(Oc1cc2oc(=O)c3c(c2cc1Cl)CCC3)C(=O)NCc1ccccn1` (stereo unspecified), the figure is 31%; as for `CC(Oc1ccc2c3c(c(=O)oc2c1)CCCC3)C(=O)NCc1ccccn1` (stereo unspecified), 33.2%.
As for `CCNc1cc(N2CCN(C)CC2)ccc1[N+](=O)[O-]`, the figure is -1.18%; as for `COc1cccc(NC(=S)N2CCc3cc(OC)c(OC)cc3C2)c1`, 1.01%; as for `CCOc1ccc(S(=O)(=O)N(C)c2ccc(OCC(=O)NCc3ccc(C(=O)OC)cc3)cc2)cc1`, -3.45%.
Turning to `Cc1cccn2c(=O)c3cc(C(=O)NCCc4ccccc4)c(=N)n(CC4CCCO4)c3nc12` (stereo unspecified), the inhibition is 4.7%.
The figure for `FC(F)(F)c1cc(Cl)c2nc(-c3ccccc3)cn2c1` is 4.79%; for `O=C(Nc1ccccc1)N(C1=NCCC1)c1ccc(OC(F)F)cc1` it is -0.82%; for `COc1ccc(N(C(=O)Nc2ccc(Cl)cc2)C2=NCCC2)cc1` it is 42.5%.
Regarding `COCC1CCN(C(=O)c2cc(COc3ccc(F)cc3F)on2)C1` (stereo unspecified), the inhibition was -0.65%.
On to `O=C(c1cc(COc2ccc(F)cc2F)on1)N1CC[C@@H]2CCCC[C@H]2C1`, for which the inhibition was 8.08%.
For the molecule `CC(NC(=O)c1cc(F)c(F)cc1Cl)C1CC2CCC1C2` (stereo unspecified), the inhibition was 9.14%.
Regarding `Cc1cc(C)cc(NC(=O)N2CCN(C/C=C/c3ccccc3)CC2)c1`, the inhibition is 6.44%.
In the case of `O=C(Nc1cccc(F)c1)N1CCN(C/C=C/c2ccccc2)CC1`, the inhibition was -4.24%.
Turning to `O=C1NC(=O)C2(Cc3ccccc3N3CCCC32)C(=O)N1Cc1ccccc1` (stereo unspecified), the inhibition was -3.61%.
As for `C=CCNC(=O)/C(=C/c1cn(-c2ccccc2)nc1-c1cccc([N+](=O)[O-])c1)NC(=O)c1ccccc1`, the figure is 9.03%; as for `O=[N+]([O-])/C(N=Nc1ccccc1)=N\Nc1ccccc1`, -2.92%; as for `NC(=O)/C(N=Nc1ccccc1)=N/Nc1ccccc1`, 63.8%.
The figure for `O=C(Cn1nnc(-c2ccc(S(=O)(=O)N3CCCC3)cc2)n1)Nc1ccccc1-n1cccc1` is -4.45%; for `CN(CC(=O)Nc1ccc(F)cc1[N+](=O)[O-])Cc1ccccc1` it is 6.03%; for `CCOC(=O)c1cc(/C(C)=N/OC(=O)c2ccc(Cl)cc2)on1` it is 47.9%.
The figure for `Cc1cc(C(=O)O/N=C(\N)c2ccc(C(C)(C)C)cc2)no1` is 0.64%; for `COc1cccc2c(=O)c3c([nH]c12)OC(C)(C)C3` it is 1.96%.
With `NC(=O)c1ccsc1NC(=O)c1cc(=O)c2ccccc2o1`, the inhibition was 1.83%.
As for `CC1=C(C(N)=O)C(c2ccccc2F)NC(=O)N1` (stereo unspecified), the figure is -4.59%.
As for `O=C(N/N=C/c1ccc(F)cc1)c1cccc(NC(=O)c2ccc(F)cc2)c1`, the figure is 9.14%; as for `CC(NC(=O)COC(=O)c1ccc(Cl)cc1O)c1ccc(F)cc1` (stereo unspecified), 2.35%.
As for `CC(C)(C)NC(=O)COC(=O)c1cc(Cl)ccc1[N+](=O)[O-]`, the figure is -0.3%; as for `CCOC(=O)c1ccc[n+](CC(=O)c2ccc(OC)cc2)c1`, -6.92%; as for `CN(C)/C=C/C(=O)c1ccc([N+](=O)[O-])c(CS(=O)(=O)c2ccccc2)c1`, 4.59%.
Consider `OC1CCN(c2cc(-c3ccccc3)nc3cc(-c4ccc(F)cc4)nn23)CC1`, for which the inhibition was 14.2%.
Take `Fc1ccc(-c2cc3nc(-c4ccccc4)cc(N4CCOCC4)n3n2)cc1`: the inhibition is -0.86%.
As for `O=C(CN1C(=O)S/C(=C\c2ccc(F)cc2)C1=O)Nc1cccc(S(=O)(=O)NCc2ccco2)c1`, the inhibition was -0.96%.
The figure for `C=CCNC(=O)C1CCN(c2cnccn2)CC1` is 1%; for `Cc1ccnc(NC(=O)C2CCN(S(=O)(=O)c3cccc(C(F)(F)F)c3)CC2)c1` it is -6.67%; for `Cn1c(O)c(C=Nc2ccc(Br)cc2)sc1=O` it is 2%.
The figure for `N=c1oc2cc(O)ccc2cc1C(=O)Nc1ccccn1` is 9.75%; for `N=c1oc2ccccc2cc1C(=O)Nc1ccccc1` it is -6.06%.
The figure for `O=C(NCc1nnc(SCC(=O)N2CCCC2)o1)c1ccc(F)cc1` is -1.8%; for `Cc1cc(C)c(C(=O)N(C)CC2CCCN(CCc3ccccc3F)C2)o1` (stereo unspecified) it is 7.36%.
As for `CCOC(=O)C1(CCCc2ccccc2)CCN(C(=O)c2ccoc2)CC1`, the inhibition was 3.78%.
The figure for `CC(=O)Nc1cn(-c2ccccc2)nc1-c1ccccc1` is 8.61%; for `O=C(Nc1cn(-c2ccccc2)nc1-c1ccc(Cl)cc1)c1ccccc1` it is 12.2%.
With `Oc1cc(NCCc2cccnc2)cc2cccnc12`, the inhibition was 11.9%.
The figure for `NS(=O)(=O)c1cccc(NC(=O)c2ccc3nc[nH]c3c2)c1` is 1.29%; for `CC12CCC(=O)N1C(C(=O)Nc1ccc(F)cc1)CS2` (stereo unspecified) it is -9.52%; for `CC(C)c1ccc(NC(=O)C2CSC3(C)CCC(=O)N23)cc1` (stereo unspecified) it is 5.83%.
Consider `Cc1ccc(CNC(=O)c2ccc(N3CCC4(CC3)CC(c3ccccc3)=NO4)c(NC(=O)c3ccc(Br)cc3)c2)cc1`, for which the inhibition was -2.65%.
As for `Nc1c(C(=O)OCC(=O)NCc2ccccc2)[nH]c(=O)[nH]c1=O`, the figure is 1.89%; as for `Cc1[nH]c(=O)[nH]c(=O)c1/C=C/C(=O)O`, -3.99%.
The figure for `Cc1cc(C(F)F)n2ncc(C(=O)N3CCc4ccccc4C3)c2n1` is -2.51%; for `COc1ccc(-c2cc(C(F)F)n3ncc(C(=O)N4CCc5ccccc5C4)c3n2)cc1` it is 15.6%; for `CCN(CC(=O)Nc1c(F)cccc1F)C(=O)c1ccc2c(c1)OCO2` it is -12.6%.
Consider `COc1ccc(S(=O)(=O)CC(O)CN2CCCC2=O)cc1` (stereo unspecified), for which the inhibition was -0.37%.
`COc1cccc(N2C(=O)CN(Cc3ccc(OC)c(OC)c3)C2=S)c1`: the inhibition is 2.7%.
As for `CC1=C(CC/C(C)=N/NC(N)=S)C(C)(C)CCC1`, the figure is 12%; as for `C/C(CC1CC2=C(CC1(C)C)C(C)(C)CCC2)=N\NC(N)=S` (stereo unspecified), -0.2%.
The figure for `CC(C)n1ncc2c(C(=O)Nc3ccc(S(C)(=O)=O)cc3)cc(C3CC3)nc21` is 2.05%; for `CCn1c(=O)cc(SCC(=O)Nc2ccc(OC)c(OC)c2)c2ccccc21` it is -7.13%; for `Cc1cc(C)cc(NC(=S)N2CCC(NC(=O)C3CCCCC3)CC2)c1` it is -1.01%.
Turning to `CCOP(=O)(OCC)C(O)c1cc(OC)c(OC)c(OC)c1` (stereo unspecified), the inhibition was 0.28%.
As for `Cc1csc(CNc2ncnc3ccc(-c4cccnc4)cc23)c1`, the figure is 2.87%; as for `Fc1ccc(/C=N/NC2=Nc3cccc4cccc2c34)cc1`, -8.86%.
Regarding `C(=N\NC1=Nc2cccc3cccc1c23)/c1ccccc1`, the inhibition was 9.94%.
The figure for `CC(=O)c1c(C)[nH]c(C(=O)Nc2cccc(S(=O)(=O)N3CCOCC3)c2)c1C` is -28%; for `O=C(O)CNC(=S)NCc1ccccc1` it is -1.14%.
Take `COC(=O)c1[nH]c2cccc(OC)c2c1NC(=O)CN1CCN(c2cccc(OC)c2)C(C)C1` (stereo unspecified): the inhibition is 52.6%.
Turning to `CCOC(=O)c1[nH]c2cc(OC)c(OC)cc2c1NC(=O)CN1CCN(c2ccc(OC)cc2)C(C)C1` (stereo unspecified), the inhibition is -2.17%.
As for `O=C(c1cc2ccccc2oc1=O)N1CCN(Cc2ccc3c(c2)OCO3)CC1`, the figure is -3.79%; as for `C=C(c1ccccc1O)n1ccnc1`, 0.25%.
As for `O=C(COc1ccccc1)NNC(=S)NC(=O)c1ccc(Cl)cc1Cl`, the figure is 55.5%.
The figure for `O=C(COc1ccccc1)NNC(=S)NC(=O)c1ccccc1` is 56.3%; for `Cc1cccc(C(=O)NNC(=O)c2cccc(C)c2)c1` it is -16.6%; for `Cc1cccc(C(=O)NNC(=O)c2ccccc2)c1` it is -6.62%.
Regarding `O=C(c1cc(Br)c(Br)s1)N1CCN(C/C=C/c2ccccc2)CC1`, the inhibition is -4.13%.
With `OCCOCCn1c(C2CCCN2c2nc(-c3ccc(F)cc3)cs2)nc2cc(C(F)(F)F)ccc21` (stereo unspecified), the inhibition was 2.16%.
The figure for `CCOc1ccc(-n2nnc3c(=O)n(C/C=C/c4ccccc4)cnc32)cc1` is -10.8%.
Regarding `CC(=O)Nc1ccc(C(=O)CN2C(=O)NC3(CCCCCC3)C2=O)c(F)c1`, the inhibition was -9.64%.
The figure for `CC(C)c1ccc(OC(=O)c2cccc(S(=O)(=O)N3CCN(C)CC3)c2)cc1` is 10.8%; for `CC1(C)N=C(N)N=C(N)N1c1cccc(CN)c1` it is -3.4%.
For the molecule `Brc1ccc2ncc(Br)cc2c1`, the inhibition was 2.82%.
Take `Nc1ccc(Br)cc1Br`: the inhibition was -6.59%.
The figure for `COC(=O)C1CCN(C(=O)/C=C/c2ccccc2)CC1` is -5.05%; for `Cc1nn(Cc2ccccc2)c(C)c1CNC(=O)[C@H](C)N=C1NS(=O)(=O)c2ccccc21` it is 6.6%; for `Cc1cccc(-n2cc(CNCCN3CCOC3=O)c(-c3cccc(F)c3)n2)c1` it is 1.99%.
Consider `O=C1CC2(CCCCC2)Oc2ccc(F)cc21`, for which the inhibition is -0.1%.
As to `CCN(Cc1ccccc1)c1ccc(/C=N/NC(=S)NC(C)C)cc1`, the inhibition is 10.7%.
The figure for `NC(N)=N/N=C/c1ccccc1` is -2.68%.
As for `CCN(Cc1ccccc1)c1ccc(/C=N/N2CCOCC2)cc1`, the figure is 11.3%; as for `NC(N)=N/N=C/c1ccc(Br)cc1`, 10.5%.
As for `COc1ccc(-c2oc3cccnc3c2C#CCO)cc1`, the figure is 5.48%; as for `CC(=O)N/C(=C\c1ccccc1)C(=O)N1CCOCC1`, -6.38%.
In the case of `CN(C)CCCN1c2ccc([N+](=O)[O-])cc2CCc2cc([N+](=O)[O-])ccc21`, the inhibition was -1.94%.
As for `COc1cc(/C=C/c2cccc[n+]2C)ccc1OCC(=O)Nc1ccccc1C`, the figure is -9.56%; as for `CCOc1cc(/C=C\[N+](=O)[O-])ccc1OCC(=O)N1CCOCC1`, 3.95%.

The values above are taken from PubChem BioAssay AID449762 (Southern Research Specialized Biocontainment Screening …, 2010).
